A1 inh: caspase 3/7 activation in MEF A1-2A-BIM cells, primary screen, A1 inhibitor project, cell-based, luminescence, HTS; Caspase-Glo 3/7 luminescence, 3 h; percent of clofoctol response, vehicle zero; caspase activation, % (no concentration beside the values); 330,000 tested, 0.066% active; AID 2462, 2010;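 active means over half of replicate activation scores above 10%, or exactly half above 10 with the replicate mean above 10; inconclusive means replicate mean below 10 yet half the replicates above 10; inactive means over half of replicates below 10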
DYRK1A inh: rat Dyrk1A kinase inhibitors, primary screen, biochemical, single point, plate reader; Dual specificity tyrosine-phosphorylation-regulated kinase 1A (Rattus norvegicus), Q63470; ADP-Glo luminescence, NFATc1 peptide; inhibition, % at 12.5 µM; 310,000 tested, 0.43% active; AID 504441, 2011; in the data active means inhibition above about 50%;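 further: plate controls were vehicle with enzyme for no effect and no enzyme for full effect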
Beta2AR agonist: beta2AR agonists driving receptor internalization, primary screen, cell-based, FAP fluorogen, flow cytometry. Beta-2 adrenergic receptor (Homo sapiens), P07550. Am2.2-beta2AR cells. response, % (no concentration beside the values). 340,000 tested, 0.43% active. AID 504454, 2011;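 active means response above a set limit, near 3 SD of response in nonfluorescent compounds, cut at about 42% in these data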
dFosB act-1: activators of delta FosB homodimer, primary screen, biochemical, fluorescence polarization, TAMRA-CDK5 oligo, single point; Protein FosB (Mus musculus), P13346; purified delta FosB; percent of positive-control signal above neutral wells; activation, % at 25 µM; 340,000 tested, 0.99% active; AID 493131, 2011;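 active means mean activation above about 17%, with every replicate also reaching it, limit read from the data, passing the limit was not always enough; inconclusive means only one of the two conditions met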
Target sequence (P13346 whole entry, looked up): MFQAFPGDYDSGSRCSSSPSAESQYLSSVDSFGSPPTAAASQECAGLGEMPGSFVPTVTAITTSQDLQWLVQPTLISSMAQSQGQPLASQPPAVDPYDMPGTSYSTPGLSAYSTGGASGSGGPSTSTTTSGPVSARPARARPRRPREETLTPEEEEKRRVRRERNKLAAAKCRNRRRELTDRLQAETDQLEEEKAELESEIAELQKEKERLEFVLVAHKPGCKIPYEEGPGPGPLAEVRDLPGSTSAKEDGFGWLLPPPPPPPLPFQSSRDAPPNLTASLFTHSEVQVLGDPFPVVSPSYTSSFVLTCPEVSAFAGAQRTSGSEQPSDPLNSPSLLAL
dFosB act-2: activators of mouse delta FosB DNA binding, confirmation, biochemical, fluorescence polarization, TAMRA-CDK5 oligo, cherry-picked samples; AID 588690, 2011; purified delta FosB; normalised: neutral wells 0, positive control 100; 2,400 tested, under 10 active; shares compounds with dFosB act-1; activation, % at 24.9 µM;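 active means highest replicate activation at or above 34% and every replicate reaching that threshold; inconclusive means meets only one of the two criteria; inactive means meets neither criterion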;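 further: higher polarization means more probe DNA bound by delta FosB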
Numbers without * were called inactive; ? = inconclusive; nt = no result given. Shown are actives, neighbours in structure and some others; about 1.6% of the full set was active somewhere.

SMILES	A1 inh	DYRK1A inh	Beta2AR agonist	dFosB act-1	dFosB act-2
Cc1ccc(-c2nc(NC(=O)CSc3nnnn3-c3ccccc3)ns2)cc1	-1.1	2.7	0.8	37.8*	1.5
CC(C)(C)c1ccc(-n2ncc3c2CCCC3NC(=O)C2=NNC(=O)CC2)cc1 (stereo not drawn)	1.2	-4.9	-1.6	-5.3	nt
Cc1nn2c(COc3ccc(NC(=O)c4ccccc4Cl)cc3)nnc2c2ccccc12	0.5	-2.1	-25.8	25.5*	-3.2
C=Cn1cc[n+](CC(=O)c2ccc(OC)cc2)c1	1.2	4.2	5.7	0.5	nt
CC(C)C[C@@H](CN1CCCC1CN1C(=S)NC[C@@H]1Cc1ccc(O)cc1)N1C[C@H](Cc2ccccc2)N(CC2CCCCCC2)C1=S (stereo partly drawn)	nt	nt	7.7	45.1*	4.6
COc1cccc(NC(=O)COc2ccc3c(c2)CCC3)c1	0.6	1.0	0.2	-10.0	nt
CCN(CC)S(=O)(=O)c1ccc(C(=O)OCC(=O)NCCN2C(=O)CSC2=O)cc1	0.4	1.8	-3.1	-7.8	nt
COc1ccc2[nH]c(C(=O)O)c(CCN3C(=O)c4cccc([N+](=O)[O-])c4C3=O)c2c1	1.0	5.2	-10.9	-6.2	nt
Cc1ccc2c(N)c(C)ccc2c1	0.1	10.1	-0.8	-1.0	nt
O=C(Cn1nc(C(=O)O)c2ccccc2c1=O)Nc1cccc(S(=O)(=O)N2CCCCC2)c1	-1.4	-3.2	-10.5	28.3*	7.8
O=C(Nc1cccc(-c2ccc(F)cc2)c1)C1CCCN(Cc2cccnc2)C1 (stereo not drawn)	0.0	-1.0	-2.9	-9.9	nt
CCC1(C)NC(=O)N(CC(=O)N2CCC(Cc3ccccc3)CC2)C1=O (stereo not drawn)	0.4	nt	2.8	-2.5	nt
COc1ccc(C2C(Oc3ccccc3)C(=O)N2c2cc(C)ccc2C)cc1OC (stereo not drawn)	-0.1	4.4	1.6	-19.1	nt
CN(CC(=O)Nc1ccc(F)c(F)c1F)C(=O)C1=NN(c2ccccc2)C(=O)CC1	1.3	nt	0.4	-6.8	nt
O=C(NCc1ccccc1Cl)c1ccc(NC2=NC3CS(=O)(=O)CC3S2)cc1 (stereo not drawn)	1.3	1.4	1.8	29.2*	3.7
Cc1cccc(S(=O)C(c2ccccc2)c2ccccc2)c1 (stereo not drawn)	nt	nt	5.9	-4.1	nt
CCCn1c(SCC(=O)NCC(=O)Nc2ccc(F)c(F)c2F)nc2ccccc2c1=O	0.3	nt	1.6	25.8*	1.7
CC1CC(C)CN(S(=O)(=O)c2ccc(C(=O)Nc3sccc3C(N)=O)cc2)C1 (stereo not drawn)	-0.6	-1.7	7.8	28.6*	1.9
Cc1ccc(C)c(Cn2c(=O)n(-c3ccc(CC(=O)NCc4ccco4)cc3)c(=O)c3sccc32)c1	0.6	0.4	-17.0	30.4*	-0.5
CCOc1cccc2sc(N(CCCN(C)C)C(=O)c3ccc(S(=O)(=O)N(C)Cc4ccccc4)cc3)nc12	0.3	1.6	29.6	24.1*	0.7
O=C(CN1C(=O)S/C(=C\c2ccc(Cl)cc2)C1=O)NC1C=CS(=O)(=O)C1 (stereo not drawn)	0.1	-5.3	5.3	20.2*	5.0
COc1ccc(/C=C2\SC(=O)N(CC(=O)Nc3ccc(O)cc3)C2=O)cc1OC	-0.4	-2.4	1.3	24.5*	0.5
O=c1cc(CSc2nc(NCc3ccc(Cl)cc3)c3ccccc3n2)nc2ccc(Cl)cn12	nt	-5.1	2.8	-4.5	nt
O=c1cc[nH]c2cc(Cl)ccc12	1.2	32.9	-3.5	-2.7	nt
COc1cc(NC(=O)c2nn(C)c3c2CS(=O)(=O)c2ccccc2-3)cc(OC)c1	3.6	-2.2	12.2	22.7*	-0.2
SMILES	A1 inh	DYRK1A inh	Beta2AR agonist	dFosB act-1	dFosB act-2
O=c1[nH]c(CCl)nc2cc(-c3ccc(F)cc3)sc12	-7.0	9.7	-3.1	-28.9	nt
CC(=O)c1sc(NC(=O)c2ccc(C)c(C)c2)nc1C	-4.6	3.4	-0.7	23.5*	1.6
CCOc1ccc(NC(=O)CSc2nc3ccccc3nc2N2CCOCC2)cc1	-0.2	4.7	-10.6	-8.9	nt
CN1/C(=C/C(=O)CSc2ccccc2C(=O)O)C(C)(C)c2ccccc21	0.0	-8.4	-22.4	19.2*	-1.1
O=C(NC1CCC(CC2CCC(NC(=O)C(Cl)Cl)CC2)CC1)C(Cl)Cl (stereo not drawn)	0.1	nt	-5.2	58.5*	5.8
O=C(C1CCC(=O)N(C2CC2)C1)N1CCC(Oc2cccc(C(F)(F)F)c2)CC1 (stereo not drawn)	nt	-0.8	10.4	0.5	nt
O=C(NCc1ccc(F)cc1)NC(=O)c1ccc(Cl)cc1	-0.4	-0.5	2.3	31.9*	4.8
CC1=C(C)CC(C(=O)c2ccccc2)C(C(=O)O)C1 (stereo not drawn)	0.3	2.6	4.3	6.3	nt
CCN(Cc1ccccc1)Cc1nnnn1Cc1ccccc1	0.6	-4.3	-4.1	-2.0	nt
COc1ccc(-c2csc(NC(=O)C3CCN(c4ncnc5sc(C)c(C)c45)CC3)n2)cc1OC	0.4	18.2	27.6	25.9*	-1.9
Cn1c(=O)c([N+](=O)[O-])c(NCC2CCCO2)c2ccccc21 (stereo not drawn)	1.1	9.6	-4.8	-5.2	nt
Cc1ccc(OCCn2c(C)c(/C=N/n3cnnc3)c3ccccc32)cc1	0.4	-0.8	4.3	31.2*	4.9
NC(=O)c1nsc(C(=O)N(c2ccccc2)C(C(=O)NC2CCCCC2)c2ccc(O)cc2)c1N (stereo not drawn)	0.6	16.7	11.6	19.2*	4.4
COCCN(C(=O)COc1ccccc1)c1nnc(-c2cccnc2)s1	1.5	1.8	1.1	32.4*	6.6
O=C(Oc1c(CN2CCOCC2)cc(Cl)c2cccnc12)c1ccccc1	0.4	2.7	4.8	-7.9	nt
O=c1nc(Nc2ccc(OCc3ccccc3)cc2)sc2ncccc12	0.2	-1.1	0.7	19.5*	-0.9
NC1=NC[C@@H](Cc2ccc(O)cc2)N1CCc1cc(C(F)(F)F)cc(C(F)(F)F)c1	0.6	nt	-4.5	21.6*	8.5
CC(=O)c1sc(NC(=O)c2ccc(C(C)(C)C)cc2)nc1C	-0.8	nt	-3.0	-12.0	nt
O=C(CSc1nc2ccccc2c(=O)n1Cc1ccc(Cl)cc1)NCc1cccs1	0.4	1.8	-7.7	26.8*	-0.4
C#CCOCCOCCOCCNc1nc(N2CCN(C(=O)[C@H](CCCCN)n3cc([C@@H](N)CC(C)C)nn3)CC2)nc(N2CCN(C(=O)[C@H](Cc3ccc(O)cc3)n3cc([C@@H](N)CC(C)C)nn3)CC2)n1	0.5	nt	nt	nt	nt
CN(C)CCCNc1cc(-c2ccccc2)nc2cc(-c3cccc(F)c3)nn12	1.3	0.7	23.9	56.4*	2.2
C[C@H](NC(=O)OCc1ccccc1)C(=O)NNC(=O)[C@H](Cc1ccccc1)NC(=O)OC(C)(C)C	0.5	2.3	7.5	26.9*	1.9
C/C(=N\NC(=O)c1nnn(-c2nonc2N)c1CSc1ccc(C)cc1)c1ccco1	-0.2	-2.5	-0.1	18.4*	4.4
Cc1ccc(CNC(=O)c2nccnc2C(=O)O)cc1	0.0	3.8	-1.4	6.3	nt
CC(C)C[C@H]1CN([C@@H](Cc2ccc(O)cc2)CN2CCC[C@@H]2CN2C(=O)C(=O)NC[C@@H]2Cc2ccccc2)C(=O)C(=O)N1CC1CCCCC1	nt	nt	6.3	-9.9	nt

High-throughput results deposited in PubChem BioAssay by several laboratories.
